# Only some compounds are listed: those with a hit (about 11% of all), similar ones and a draw of the others.
# L3MBTL1 inh: L3MBTL1 (human) inhibition | Q9Y468 | AlphaScreen L3MBTL1–H3K9me1 peptide binding | Potency, µM (highest dose often 57.1 µM), actives largely listed as inhibitors | 230,000 tested, 0.66% active | AID 485360; further: nearly all actives have a fitted effect of over 60% in size
#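 Read-out is AlphaScreen signal from streptavidin donor and nickel chelate acceptor beads (10 ug/mL final each) bridging L3MBTL1 (50 nM) and biotinylated K9-monomethylated H3(1-15) peptide (75 nM), after 30 min compound exposure at room temperature.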
# JMJD2A Tudor inh: inhibitors of human JMJD2A Tudor domain; O75164; AlphaScreen JMJD2A-Tudor / H3K4me3 peptide binding; Potency, µM (highest dose often 114 µM), actives largely listed as inhibitors; 390,000 tested, 4.4% active; further: nearly all actives have a fitted effect of over 50% in size
# BAZ2B inh: inhibitors of human BAZ2B bromodomain; Q9UIF8; AlphaScreen BAZ2B-H3K14Ac peptide displacement; Potency, µM (highest dose often 114 µM), hits mostly inhibitors; 360,000 tested, 4.4% active; AID 504333; further: nearly all actives have a fitted effect of over 60% in size
#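 BAZ2B (50 nM) with biotin-H3(5-23)K14Ac peptide (50 nM) in PBS pH 7.4, 0.01% Tween-20, preformed 30 min, then compound 30 min at room temperature; top concentration 110uM. AlphaScreen streptavidin donor/nickel chelate acceptor beads (10 ug/mL final), 20 min dark, signal read.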
# HP1b chromo inh: inhibitors of HP1-beta chromodomain binding to methylated histone tails | AlphaScreen HP1-beta / biotin-H3K9me3 peptide binding | Potency, µM (series often up to 114 µM), most hits filed as inhibitors | 390,000 tested, 0.56% active | AID 540317; further: nearly all actives have a fitted effect of over 70% in size
# Target sequence (P83916 whole entry, looked up): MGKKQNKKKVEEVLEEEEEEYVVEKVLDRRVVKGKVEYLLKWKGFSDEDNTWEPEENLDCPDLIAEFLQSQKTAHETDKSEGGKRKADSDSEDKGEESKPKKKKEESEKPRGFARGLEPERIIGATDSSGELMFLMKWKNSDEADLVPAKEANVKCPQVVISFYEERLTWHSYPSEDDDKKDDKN
#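 AlphaScreen: HP1-beta (50 nM) preformed 30 min with biotin-H3(1-18)K9me3 peptide (50 nM) in PBS pH 7.4, 0.01% Tween-20. Compound added for 30 min at RT, then streptavidin donor/nickel chelate acceptor beads (10 ug/mL) for 30 min.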
# G9a inh: G9a (human) methyltransferase inhibition | 350,000 tested, 8.8% active | Q96KQ7 | Potency, µM (doses to about 102 µM), hits mostly inhibitors | G9a H3K9 monomethylation, AlphaScreen, 2 h; further: nearly all actives have a fitted effect of over 75% in size
# Target sequence (Q96KQ7 913-1193 limits assumed): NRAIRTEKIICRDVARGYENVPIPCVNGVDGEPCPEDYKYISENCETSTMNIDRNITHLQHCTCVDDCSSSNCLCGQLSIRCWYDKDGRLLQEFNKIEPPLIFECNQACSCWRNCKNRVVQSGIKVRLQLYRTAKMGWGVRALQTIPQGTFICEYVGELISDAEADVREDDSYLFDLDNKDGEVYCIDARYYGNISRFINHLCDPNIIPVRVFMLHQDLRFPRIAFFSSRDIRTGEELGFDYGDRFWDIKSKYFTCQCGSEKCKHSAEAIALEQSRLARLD
#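 Chemiluminescent proximity detection of H3K9 monomethylation, read after 10 min bead incubation in the dark. Reaction: 20 nM G9a, 500 nM biotin-H3K9 peptide, 20 uM SAM cofactor, 2 h, room temperature, following 15 min enzyme-compound preincubation.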
# Hits are given with their value; i = inactive; ? = inconclusive; nt = no result given; [ ] = dose if it differs, or a comment. The call rests on the fitted dose curve; in most records, active means well fitted inhibition curve with a large enough effect; inconclusive means small, poorly fitted or top-dose-only effect; inactive means no such curve, though single readings can be large or run the other way.
SMILES,L3MBTL1 inh,JMJD2A Tudor inh,BAZ2B inh,HP1b chromo inh,G9a inh
CC(=O)Nc1ccc(C(=O)CSc2nnc(-c3ccccc3)n2-c2ccccc2)cc1,nt,i,i,i,i
Cc1cccn2c(=O)c(C(=O)NC(C)c3ccccc3)c(O)nc12 (centres undefined),nt,i,i,i,i
COc1cccc(CN2CCC(C(=O)N3CCN(c4ccccc4F)CC3)CC2)c1OC,i,3.5µM,?,?,10µM
Nc1c(C(=O)NC2CCCC2)c2nc3ccccc3nc2n1/N=C/c1ccco1,nt,i,i,i,i
N#C/C(=C\c1ccc(-c2ccc(Cl)c(C(=O)O)c2)o1)c1nc2ccccc2[nH]1,i,?,50µM,i,i
CCSc1nc2sc3c(c2c(=O)n1-c1ccccc1)CCN(C)C3,i,i,i,i,79.4µM
Cc1ccc(NP(=O)(c2ccc(N(C)C)cc2NC(=O)c2cccs2)N2CCOCC2)cc1 (centres undefined),i,i,i,i,?
O=C(CSC1=Nc2ccccc2C2=NC(CC(=O)N3CCN(c4ccccc4)CC3)C(=O)N12)NCC1CCCO1 (centres undefined),nt,i,i,i,50.1µM
Oc1ccccc1C(=S)N1CCCCCC1,nt,i,i,i,?
Cn1cc(C(=O)c2ccccc2)cc1-c1nc2ccccc2n1C,i,i,i,i,50µM
CCCCSCCCNC(=O)c1cn(CC)c2ccc(S(=O)(=O)N(C)C3CCCCC3)cc2c1=O,nt,i,nt,i,i
Nc1nc(NC(=O)Cc2ccccc2)nn1-c1ccccc1,i,?,31.6µM,i,i[12.7 µM]
CN(C)CCNC(=O)C(=O)C1C(=O)Nc2ccccc21 (centres undefined),i,nt,i,nt,32µM
O=C1[C@@H]2C(c3cccnc3)=NO[C@@H]2C(=O)N1c1ccc(Br)cc1,i,?,i,i,8.9µM
Cc1cc(C)c2c(c1)C1C=CCC1C(c1ccc(S(=O)(=O)N3CCOCC3)cc1)N2 (centres undefined),i,i,i,i,8.9µM
O=c1[nH]c(CN2CCN(c3ccccc3Cl)CC2)nc2ccsc12,i,i,i,i,?
O=C(O)CC(c1ccccc1)n1cccc1 (centres undefined),i,i,i,i,i
CCOc1ccc(CNC(=O)c2c(C)nn(-c3ccc(F)cc3)c2-n2cccc2)cc1,nt,i,i,i,?
O=C(NNc1nc2cc3c(cc2s1)OCO3)c1ccc(F)cc1,i,i,i,i,8.91µM
Nc1c(-c2ccccc2)cc[nH]c1=O,nt,8.9µM,nt,nt,nt
Cc1c(C(=O)NCc2cccc(Cl)c2)sc2ncnc(N(C)C3CCCCC3)c12,nt,i,i,i,i
Cn1c(Cc2cccs2)n[nH]c1=S,nt,?,i,i,?
C#CCOCCOCCOCCNc1nc(N2CCN(C(=O)C([C@@H](C)O)n3cc([C@@H](N)CCCCN)nn3)CC2)nc(N2CCN(C(=O)[C@H](CO)n3cc([C@@H](N)C(C)C)nn3)CC2)n1 (some centres undefined),i,79µM,nt,i,nt
CN1CCN(c2ccnc(-c3ccoc3)n2)CC1,nt,nt,nt,nt,i[0.501 µM]
Cc1ccc(N(C)C(=O)Cn2cnc3onc(-c4ccc(F)cc4)c3c2=O)cc1C,nt,i,i,i,i
O=C(NCC1CCCO1)c1c[nH]c2ccc(S(=O)(=O)Nc3ccc(F)cc3F)cc2c1=O (centres undefined),nt,i,nt,i,i
CCC(Sc1ncccc1C(=O)O)C(=O)N1CCOCC1 (centres undefined),i,5.6µM,?,i,?
CCc1ccc(OCC(=O)NCC(c2ccc(OC)cc2)N2CCOCC2)cc1 (centres undefined),nt,i,i,i,i
